Assay results from PubChem BioAssay (EPA / NIEHS).
Records with an inconclusive call do not appear. The source made the active and inactive calls. The calls were made as follows, unless noted: active = hit-call score of the fitted dose curve at least 0.9, where 1 is the maximum; inactive = score below 0.9.

What was measured:
[1] = target: human Retinoid X Receptor beta (RXRb), RXRB (gene 6257) (UniProt P28702); test: ATG_RXRb_TRANS: Attagene TRANS-FACTORIAL HepG2 Assay for human Retinoid X Receptor beta (RXRb) (AID 2283013; active = hit-call score of the fitted dose curve at least 0.9, where 1 is the maximum)
human Retinoid X Receptor beta (RXRb), RXRB (gene 6257), sequence (P28702 whole entry, looked up): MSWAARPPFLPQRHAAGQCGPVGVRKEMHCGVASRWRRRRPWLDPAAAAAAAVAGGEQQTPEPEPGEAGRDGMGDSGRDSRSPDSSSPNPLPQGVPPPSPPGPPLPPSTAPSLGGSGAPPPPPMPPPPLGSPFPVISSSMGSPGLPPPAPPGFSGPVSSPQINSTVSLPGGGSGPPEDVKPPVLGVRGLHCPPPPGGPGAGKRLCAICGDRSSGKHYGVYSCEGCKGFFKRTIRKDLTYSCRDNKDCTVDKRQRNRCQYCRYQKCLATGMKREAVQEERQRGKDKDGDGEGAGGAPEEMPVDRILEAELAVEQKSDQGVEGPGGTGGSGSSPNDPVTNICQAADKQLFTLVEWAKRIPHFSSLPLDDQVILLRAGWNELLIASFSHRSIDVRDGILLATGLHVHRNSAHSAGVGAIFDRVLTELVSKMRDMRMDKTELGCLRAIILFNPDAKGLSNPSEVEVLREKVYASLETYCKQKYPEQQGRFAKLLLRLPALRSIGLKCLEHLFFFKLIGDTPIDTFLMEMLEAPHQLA
How it was run: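 Multiplexed TRANS reporter assay in HepG2; 24 h dosing; reporter mRNA by RT-PCR/CE fluorescence; gain-of-signal relative to DMSO.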

[2] = read-out: E-selectin (Homo sapiens) (UniProt P16581); test: BSK_3C_Eselectin: BioMAP Diversity Plus: 3C Assay for Eselectin Biomarker Activity (AID 2283015); settings: primary human endothelial cells (HUVEC); actives raise or lower the signal
How it was run: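 ELISA read-out of E-selectin on endothelial monolayers after 24 h chemical treatment. Human umbilical vein primary cells served as the system, with DMSO defining baseline activity for bidirectional fitting.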

[3] = read-out: Interleukin-1 alpha (IL1a), IL1A (gene 3552); test: BSK_BE3C_IL1a: BioMAP Diversity Plus: BE3C Assay for Interleukin-1 alpha (IL1a) Biomarker Activity (AID 2283016); settings: primary human bronchial epithelial cells; actives raise or lower the signal
How it was run: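 Cultures of primary human bronchial epithelial cells receive test chemical. After 24 h, IL-1a is quantified by ELISA, while parallel wells are fixed in TCA and SRB-stained for total protein. Changes in either direction are fitted relative to DMSO.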

[4] = read-out: Monocyte Chemoattractant Protein-1 (MCP1), CCL2 (gene 6347); test: BSK_3C_MCP1: BioMAP Diversity Plus: 3C Assay for Monocyte Chemoattractant Protein-1 (MCP1) Biomarker Activity (AID 2283017); settings: primary human endothelial cells (HUVEC); actives raise or lower the signal
How it was run: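 ELISA read-out of MCP-1 from human umbilical vein endothelial cell cultures harvested 24 h post-dosing. Gain or loss of signal was fitted relative to DMSO.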

[5] = read-out: Monocyte Chemoattractant Protein-1 (MCP1), CCL2 (gene 6347); test: BSK_4H_MCP1: BioMAP Diversity Plus: 4H Assay for Monocyte Chemoattractant Protein-1 (MCP1) Biomarker Activity (AID 2283018); settings: primary human endothelial cells (HUVEC); actives raise or lower the signal
How it was run: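 Readout: MCP-1 ELISA on compound-treated HUVEC, sampled 24 h post-dosing. Baseline and negative control DMSO; bidirectional fit. Overt toxicity checked alongside by sulforhodamine B protein staining at time of biomarker measurement.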

[6] = read-out: Human Leukocyte Antigen - DR isotype (HLADR), HLA-DRA (gene 3122); test: BSK_3C_HLADR: BioMAP Diversity Plus: 3C Assay for Human Leukocyte Antigen - DR isotype (HLADR) Biomarker Activity (AID 2283019); settings: primary human endothelial cells (HUVEC); actives raise or lower the signal
How it was run: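 ELISA readout of surface HLA-DR on human umbilical vein endothelium, taken 24 h after chemical treatment. Gain- and loss-of-signal were both fitted relative to DMSO.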

[7] = read-out: Interleukin-8 (IL8), CXCL8 (gene 3576); test: BSK_3C_IL8: BioMAP Diversity Plus: 3C Assay for Interleukin-8 (IL8) Biomarker Activity (AID 2283020); settings: primary human endothelial cells (HUVEC); actives raise or lower the signal
How it was run: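 Human vascular endothelial cells (umbilical vein) in the 3C system; IL-8 level detected by ELISA at 24 h post-dose, with DMSO as baseline.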

[8] = target: human Vitamin D Receptor (VDR), VDR (gene 7421) (UniProt P11473); test: ATG_VDR_TRANS: Attagene TRANS-FACTORIAL HepG2 Assay for human Vitamin D Receptor (VDR) (AID 2283022; active = hit-call score of the fitted dose curve at least 0.9, where 1 is the maximum)
human Vitamin D Receptor (VDR), VDR (gene 7421), sequence (P11473 whole entry, looked up, the tested form may be a part): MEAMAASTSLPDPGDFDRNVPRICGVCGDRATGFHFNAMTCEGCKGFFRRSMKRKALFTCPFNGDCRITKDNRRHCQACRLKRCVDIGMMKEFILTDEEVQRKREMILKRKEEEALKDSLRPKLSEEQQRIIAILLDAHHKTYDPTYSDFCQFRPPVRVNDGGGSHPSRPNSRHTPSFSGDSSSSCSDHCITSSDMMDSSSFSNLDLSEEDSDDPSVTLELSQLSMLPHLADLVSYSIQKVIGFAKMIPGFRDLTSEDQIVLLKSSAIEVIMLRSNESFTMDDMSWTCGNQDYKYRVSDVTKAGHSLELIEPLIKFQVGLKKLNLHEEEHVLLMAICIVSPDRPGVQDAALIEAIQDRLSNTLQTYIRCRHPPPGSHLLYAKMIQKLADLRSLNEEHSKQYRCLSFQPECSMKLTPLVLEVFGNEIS
How it was run: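 Steps: transfect HepG2 with GAL4-UAS-driven reporter constructs; dose compounds 24 h; isolate RNA, reverse-transcribe, PCR-amplify with 6-FAM-labelled primer extension and HpaI digestion; quantify fragments by capillary electrophoresis relative to DMSO.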

[9] = BSK_3C_SRB: Viability Assessment in the BioMAP Diversity Plus: 3C Assay (AID 2283023); settings: primary human endothelial cells (HUVEC);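 also: fitted both ways against DMSO so a hit may be signal rise or drop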
How it was run: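 Absorbance at 560 nm of sulforhodamine B-stained (0.1%) total protein served as a cytotoxicity readout in human umbilical vein endothelial cells, 24 h after chemical treatment. Signal was fitted bidirectionally relative to DMSO.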

[10] = read-out: Matrix Metallopeptidase 1 (MMP1), MMP1 (gene 4312); test: BSK_BE3C_MMP1: BioMAP Diversity Plus: BE3C Assay for Matrix Metallopeptidase 1 (MMP1) Biomarker Activity (AID 2283024); settings: primary human bronchial epithelial cells; actives raise or lower the signal
How it was run: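 Dose cells, wait 24 h, run MMP1 ELISA; cells are human bronchial epithelial primaries. Both increases and decreases relative to DMSO counted.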

[11] = BSK_3C_Vis: BioMAP Diversity Plus: 3C Assay for Morphology Visualization (AID 2283025); settings: primary human endothelial cells (HUVEC);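 also: fitted both ways so gain or loss versus DMSO counts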;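 as to AC50: light microscopy image of cell morphology used as background control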
How it was run: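 Endothelial cells from human umbilical vein were treated with test chemicals for 24 h and inspected by light microscopy for changes in cell conformation.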

[12] = read-out: Pselectin, SELP (gene 6403); test: BSK_4H_Pselectin: BioMAP Diversity Plus: 4H Assay for Pselectin Biomarker Activity (AID 2283026); settings: primary human endothelial cells (HUVEC); actives raise or lower the signal
How it was run: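 Human vascular endothelium from umbilical vein; P-selectin measured by ELISA at 24 h post-dose, with cytotoxicity checked by sulforhodamine B total-protein staining in parallel cultures (0.1% SRB after 10% TCA fixation, read at 560 nm).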

[13] = BSK_4H_SRB: Viability Assessment in the BioMAP Diversity Plus: 4H Assay (AID 2283027); settings: primary human endothelial cells (HUVEC);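 also: cells exposed to compound for 24 h before staining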;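 as to AC50: curves fitted both ways versus DMSO so AC50 may be loss or gain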
How it was run: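 Absorbance at 560 nm of SRB-stained total protein served as the viability read-out in confluent primary human umbilical vein endothelium 24 h after chemical treatment. Curves were fitted bidirectionally against DMSO as negative control.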

[14] = BSK_BE3C_SRB: Viability Assessment in the BioMAP Diversity Plus: BE3C Assay (AID 2283028); settings: primary human bronchial epithelial cells;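 as to AC50: fitted both ways so AC50 may mark signal gain or loss versus DMSO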
How it was run: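 Cells (human bronchial epithelial, primary) are treated with chemicals, and after 24 h the parallel cultures are fixed in 10% TCA. These are then stained with 0.1% SRB and read at 560 nm. Gain or loss of signal is fitted relative to DMSO.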

[15] = read-out: Urokinase-type plasminogen activator receptor (uPAR), PLAUR (gene 5329); test: BSK_4H_uPAR: BioMAP Diversity Plus: 4H Assay for Urokinase-type plasminogen activator receptor (uPAR) Biomarker Activity (AID 2283030); settings: primary human endothelial cells (HUVEC); actives raise or lower the signal
How it was run: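 Cell-surface uPAR ELISA signal, measured 24 h after dosing human umbilical vein endothelial cells, was analyzed with bidirectional fitting relative to DMSO. Parallel SRB staining of total protein tracked overt cytotoxicity.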

[16] = target: Retinoic acid receptor RXR-alpha (Homo sapiens) (UniProt P19793); test: ATG_RXRa_TRANS: Attagene TRANS-FACTORIAL HepG2 Assay for human Retinoid X Receptor alpha (RXRa) (AID 2283012; active = hit-call score of the fitted dose curve at least 0.9, where 1 is the maximum)
Retinoic acid receptor RXR-alpha (Homo sapiens), sequence (P19793 whole entry, looked up, the tested form may be a part): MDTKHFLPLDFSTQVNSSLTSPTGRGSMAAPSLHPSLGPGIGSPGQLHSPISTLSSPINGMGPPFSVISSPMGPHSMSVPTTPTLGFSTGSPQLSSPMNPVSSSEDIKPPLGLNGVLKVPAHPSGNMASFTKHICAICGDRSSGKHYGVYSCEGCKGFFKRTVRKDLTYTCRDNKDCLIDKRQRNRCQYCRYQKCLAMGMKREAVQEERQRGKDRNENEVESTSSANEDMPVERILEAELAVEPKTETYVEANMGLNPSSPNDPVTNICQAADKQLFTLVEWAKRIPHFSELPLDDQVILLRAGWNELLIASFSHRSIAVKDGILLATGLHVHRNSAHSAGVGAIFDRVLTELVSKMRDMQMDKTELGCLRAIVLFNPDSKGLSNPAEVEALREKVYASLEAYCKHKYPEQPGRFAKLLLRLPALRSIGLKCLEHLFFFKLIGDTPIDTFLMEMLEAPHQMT
How it was run: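 Cells (HepG2) carried transiently transfected GAL4-responsive reporter units. Following a 24 h chemical incubation, reporter mRNA induction was read via RT-PCR fragment analysis; DMSO served as negative control and baseline.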

[17] = read-out: Thrombomodulin, THBD (gene 7056); test: BSK_3C_Thrombomodulin: BioMAP Diversity Plus: 3C Assay for Thrombomodulin Biomarker Activity (AID 2283029); settings: primary human endothelial cells (HUVEC); actives raise or lower the signal
How it was run: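 Thrombomodulin ELISA, human primary HUVEC, 24 h post-dose; data fitted in both directions relative to DMSO.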

[18] = read-out: Monokine induced gamma interferon (MIG), CXCL9 (gene 4283); test: BSK_3C_MIG: BioMAP Diversity Plus: 3C Assay for Monokine induced gamma interferon (MIG) Biomarker Activity (AID 2283021); settings: primary human endothelial cells (HUVEC); actives raise or lower the signal;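 as to AC50: MIG protein level measured by immunoassay in the treated endothelial cultures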
How it was run: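 After 24 h of treatment, human umbilical vein endothelial cultures (3C system) had their MIG biomarker level determined by ELISA, with DMSO serving as negative control.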

[19] = target: human RAR-related Orphan Receptor gamma (RORg), RORC (gene 6097) (UniProt P51449); test: ATG_RORg_TRANS: Attagene TRANS-FACTORIAL HepG2 Assay for human RAR-related Orphan Receptor gamma (RORg) (AID 2283011; active = hit-call score of the fitted dose curve at least 0.9, where 1 is the maximum)
human RAR-related Orphan Receptor gamma (RORg), RORC (gene 6097), sequence (P51449 whole entry, looked up, the tested form may be a part): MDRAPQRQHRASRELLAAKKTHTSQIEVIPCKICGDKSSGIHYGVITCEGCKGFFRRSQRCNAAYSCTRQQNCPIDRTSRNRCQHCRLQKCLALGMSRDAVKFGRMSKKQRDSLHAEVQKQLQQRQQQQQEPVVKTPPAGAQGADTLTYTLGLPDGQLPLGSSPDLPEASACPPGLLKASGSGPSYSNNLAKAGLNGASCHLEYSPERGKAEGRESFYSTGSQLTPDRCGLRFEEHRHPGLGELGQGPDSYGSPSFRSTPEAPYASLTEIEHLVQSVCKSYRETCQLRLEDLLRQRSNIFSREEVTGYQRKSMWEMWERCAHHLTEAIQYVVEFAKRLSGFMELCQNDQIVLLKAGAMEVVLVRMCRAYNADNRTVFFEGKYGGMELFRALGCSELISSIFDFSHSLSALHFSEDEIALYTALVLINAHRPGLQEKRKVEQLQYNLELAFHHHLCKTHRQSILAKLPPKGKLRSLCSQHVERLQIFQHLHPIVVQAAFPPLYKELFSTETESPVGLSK
How it was run: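 First, HepG2 liver cells were transfected with GAL4-UAS-driven reporter constructs and the RORg-Gal4 fusion. Next, they were treated with chemical for 24 h. Finally, reporter mRNA was quantified by RT-PCR and capillary electrophoresis, with upward activity fitted against DMSO.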

Measured: AC50

E-selectin (Homo sapiens), sequence (P16581 whole entry, looked up): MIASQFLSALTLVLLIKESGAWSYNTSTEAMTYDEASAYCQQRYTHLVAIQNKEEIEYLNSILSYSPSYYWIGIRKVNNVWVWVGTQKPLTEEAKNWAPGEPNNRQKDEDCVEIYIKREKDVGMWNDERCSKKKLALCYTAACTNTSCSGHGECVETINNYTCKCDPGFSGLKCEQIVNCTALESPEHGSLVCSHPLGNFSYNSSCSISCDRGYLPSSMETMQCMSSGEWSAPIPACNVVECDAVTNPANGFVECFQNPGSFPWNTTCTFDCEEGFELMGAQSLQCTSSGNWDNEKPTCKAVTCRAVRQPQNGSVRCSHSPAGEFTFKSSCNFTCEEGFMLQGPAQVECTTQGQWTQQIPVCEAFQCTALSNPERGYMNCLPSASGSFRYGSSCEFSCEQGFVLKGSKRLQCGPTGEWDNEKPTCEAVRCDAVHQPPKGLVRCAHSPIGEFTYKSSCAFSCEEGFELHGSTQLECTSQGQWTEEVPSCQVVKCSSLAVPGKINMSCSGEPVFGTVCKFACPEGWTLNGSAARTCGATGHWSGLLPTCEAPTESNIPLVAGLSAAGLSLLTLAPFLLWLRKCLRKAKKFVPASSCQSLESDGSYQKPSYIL

CCOCN(C(=O)CCl)c1c(C)cccc1CC
active: [2] 15.7 µM | [5] 20 µM | [6] 20 µM | [9] 18.2 µM | [11] 39 µM | [12] 11.4 µM | [14] 20 µM
not listed: [16] | [17] | [18] | [19]
inactive: all other assays above

COC(=O)c1ccccc1S(=O)(=O)NC(=O)Nc1nc(C)nc(OC)n1
not listed: [17] | [18] | [19]
inactive: all other assays above

CC1(c2ccc(Oc3ccccc3)cc2)OC(=O)N(Nc2ccccc2)C1=O (stereo not drawn)
active: [2] 30.9 µM | [4] 33.3 µM | [5] 16.3 µM | [6] 24 µM | [7] 24 µM | [9] 28.5 µM | [11] 16.3 µM | [12] 31.7 µM | [13] 20 µM | [14] 27.5 µM | [15] 16.1 µM
inactive: [16] | [1] | [3] | [10]

O=[N+]([O-])/N=C1\NCCN1Cc1ccc(Cl)nc1
not listed: [18] | [19]
inactive: all other assays above

CCCN(CCC)c1c([N+](=O)[O-])cc(C(F)(F)F)cc1[N+](=O)[O-]
active: [5] 24.7 µM | [9] 24.8 µM | [11] 13.7 µM | [12] 36.5 µM
not listed: [8] | [16] | [17] | [18] | [19]
inactive: all other assays above

COC(=O)c1ccccc1S(=O)(=O)NC(=O)N(C)c1nc(C)nc(OC)n1
active: [12] 12.9 µM
not listed: [1] | [8] | [17] | [19]
inactive: all other assays above

C[C@H]1[C@H](c2ccc(Cl)cc2)SC(=O)N1C(=O)NC1CCCCC1
inactive: [1] | [2] | [3] | [18] | [12] | [15]
active: [4] 20 µM | [5] 8.84 µM | [6] 21.8 µM | [7] 20 µM | [9] 12.1 µM | [10] 12.8 µM | [11] 15.2 µM | [13] 20 µM | [14] 15.7 µM

CC(C)N(C(=O)COc1nnc(C(F)(F)F)s1)c1ccc(F)cc1
active: [5] 22.4 µM | [12] 11.1 µM
not listed: [8] | [18] | [19]
inactive: all other assays above

CCOc1nc(NC)nc(NC(=O)NS(=O)(=O)c2ccccc2C(=O)OC)n1
not listed: [8] | [17] | [19]
inactive: all other assays above

O=S1OCC2C(CO1)C1(Cl)C(Cl)=C(Cl)C2(Cl)C1(Cl)Cl (stereo not drawn)
inactive: [16] | [8] | [17]
active: [2] 34.5 µM | [3] 33.4 µM | [4] 30.3 µM | [5] 26 µM | [6] 30 µM | [7] 32.7 µM | [18] 36 µM | [9] 20 µM | [10] 36.6 µM | [11] 16.3 µM | [12] 27.3 µM | [13] 27.7 µM | [14] 20.9 µM | [15] 30.5 µM

CNC(=O)Oc1ccccc1OC(C)C
active: [3] 5.51 µM
not listed: [1] | [8] | [16] | [17] | [18]
inactive: all other assays above

COc1nn(CSP(=S)(OC)OC)c(=O)s1
active: [6] 36.5 µM
not listed: [8] | [17] | [18]
inactive: all other assays above

C#CCN1C(=O)COc2cc(F)c(N3C(=O)C4=C(CCCC4)C3=O)cc21
not listed: [17] | [19]
inactive: all other assays above
